Assay outcomes deposited in PubChem BioAssay by National Center for Advancing Translational Sciences (NCATS).
HT1080 IDH1KD tx = qHTS for induction of synthetic lethality in tumor cells producing 2HG: qHTS for the HT-1080-IDH1KD cell line | HT-1080 IDH1 knockdown viability, ATP luminescence, 48 h | Potency, µM (titrated, usually from 46.1 µM), without a hit: at the top dose activity, negative = toxicity, most hits filed as cytotoxic | 360,000 compounds, 2% hits | AID 686971, 2013;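 note: 0% = DMSO wells and -100% = cell-free medium wells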
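Viability of IDH1-knockdown HT-1080 fibrosarcoma cells was assessed by CellTiter-Glo after 48 h at 37 °C with titrated compound; concentration-effect curves were classified by fit quality and response size.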
KB-3-1 tox = qHTS assay for MDR1-selective chemotherapeutics: Primary screen using the parental adenocarcinoma cell KB-3-1 | KB-3-1 viability, CellTiter-Glo ATP luminescence, 72 h | Potency, µM (top dose mostly 46.1 µM), hits mostly cytotoxic | 400,000 compounds, 1.4% hits; note: nearly all actives have a fitted effect of over 60% in size
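72 h, 37 °C compound treatment of KB-3-1 parental cells; CellTiter-Glo added, 10 min, luminescence read. Data corrected against DMSO-only plates and normalized before curve fitting.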
HT1080NT lethal = qHTS for induction of synthetic lethality in tumor cells producing 2HG: qHTS for the HT-1080-NT fibrosarcoma cell line; Potency, µM (titrated, usually from 46.1 µM), for inactives: at the highest dose activity, negative = less viability, most hits filed as cytotoxic; AID 686970, 2013; 360,000 compounds, 1.6% hits; HT-1080-NT fibrosarcoma viability, CellTiter-Glo ATP luminescence, 48 h;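 note: NT is the 2HG producing partner of a matched IDH1 knockdown line; 0% = DMSO-treated cells and -100% = media-only wells without cells; nearly all actives have a fitted effect of over 55% in size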
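Viability by CellTiter-Glo luminescence after 48 h compound exposure at 37C of HT-1080-NT cells (750/well, RPMI, 5% FBS). % activity scaled between DMSO wells and medium-only wells, then curve-fitted and categorized by curve class.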
KB-V1 MDR tox = qHTS assay for MDR1-selective chemotherapeutics: Primary screen using the drug-selected MDR subline cells KB-V1; KB-V1 MDR cells viability, CellTiter-Glo, 72 h; Potency, µM (series often up to 46.1 µM), actives largely listed as cytotoxic; 400,000 compounds, 3.4% hits; AID 1347076, 2019; note: nearly all actives have a fitted effect of over 60% in size
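Cytotoxicity via CellTiter-Glo luminescence after 72 h compound exposure at 37 degrees C. Cells: drug-selected KB-V1 line, DMEM phenol-red free plus 10% FBS. Compounds tested at multiple concentrations; normalized data fitted to concentration-effect curves.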
Starred values were filed as active, the others as inactive; i = inactive; ? = inconclusive; · = no result shown. Only some compounds are listed: those with a hit (about 5.7% of all), similar ones and a draw of the others. Calls come from the whole dose curve; as a rule, active = well fitted curve in the direction sought with a large enough effect; inconclusive = small, poorly fitted or top-dose-only effect, or another doubt; inactive = no such curve, though single readings can be large; an effect the other way counts as inactive or inconclusive. Unless noted, % is set by controls: 0 for no effect and ±100 for the full control effect; potency is the fitted concentration of half-maximal effect.

SMILES	HT1080 IDH1KD tx	KB-3-1 tox	HT1080NT lethal	KB-V1 MDR tox
CNc1ccc(C=C2C=CC=C2)cc1	·	i	·	i
O=C(NCc1ccccn1)c1cn(-c2ccccc2)nc1-c1ccc(Cl)cc1	-6%	i	2%	3.7µM*
Cc1[nH]cnc1C(=O)N/N=C/c1c(Cl)cccc1Cl	?	16µM*	?	21µM*
CCc1ccc(NC(=O)COC(=O)C2(c3ccc(Cl)cc3)CCCC2)cc1	-17%	?	-6%	18µM*
N/C(=N\OC(=O)c1ccccc1Cl)c1cccc([N+](=O)[O-])c1	9%	i	18%	i
Cc1cnc(Nc2nc3ccccc3o2)nc1C(=O)Nc1cccc(C(F)(F)F)c1	-4%	16µM*	-14%	15µM*
Cc1ccc(C(=C2C3C=CC2C2C(=O)NC(=O)C32)c2ccc(C)cc2)cc1 (configuration not stated)	?	?	?	15µM*
CCOC(=O)c1c(C)[nH]c(C(=O)COC(=O)c2ccncc2)c1C	1%	?	2%	7.3µM*
O=C(c1ccc2ncsc2c1)N1CCN(c2cccc(C(F)(F)F)c2)CC1	8.2µM*	?	8.2µM*	?
Cc1ccccc1C(=O)NC1(C(F)(F)F)N=C(c2ccccc2)N(Cc2ccccc2)C1=O (configuration not stated)	·	i	·	?
c1ccc(-c2cc(-c3nc4ccccc4[nH]3)c3ccccc3n2)cc1	?	16µM*	-29%	16µM*
COc1ccc(C(CCc2ccc(C)o2)NC(=O)Nc2ccc(OC)cc2OC)cc1 (configuration not stated)	?	i	4%	7.3µM*
O=C(Nc1ccc(Oc2cccnc2)cc1)c1ccccc1Cl	-25%	i	-17%	i
CCOC(=O)c1cc(OC(=O)c2cccc(F)c2)n(-c2ccccc2)n1	·	i	·	i
CN(C)CCCN(C(=O)CCOc1ccccc1)c1nc2c(F)cccc2s1	7.3µM*	?	15µM*	i
Cc1cc(C)cc(-n2c(SCC(=O)N3CCC(C)CC3)nc3c([nH]c4ccccc43)c2=O)c1	·	i	·	i
CCCCSc1cnn(-c2ccccc2)c(=O)c1SCCCC	-13%	18µM*	?	18µM*
COc1ccccc1CNC(=O)COCc1cc(-c2cccs2)on1	·	i	·	i
COc1cc2nc(CC(C)C)n(NC(=O)c3ccccc3)c(=O)c2cc1OC	0%	i	-3%	7.3µM*
Cc1nc(Cl)c(C(=O)NC(=O)Nc2cccc(C(F)(F)F)c2)c(C)c1[N+](=O)[O-]	-22%	10µM*	-20%	?
Cn1c(=O)c2c(nc(Sc3ncccn3)n2Cc2ccccc2Cl)n(C)c1=O	0%	i	4%	23µM*
Cc1cc(Cl)ccc1C(O)c1ncc(-c2ccc(F)cc2)[nH]1 (configuration not stated)	21µM*	i	?	i
O=C1c2ccccc2C(=O)N1C(CO)C(O)c1ccc([N+](=O)[O-])cc1 (configuration not stated)	1%	i	14%	?
Cc1ccc(N/C(N)=N/c2nc(C)cc(N3CCCCC3)n2)c(C)c1	?	16µM*	15µM*	10µM*
COc1ccccc1C(=O)NC1=NC(c2ccc(Br)cc2)CC(=O)N1 (configuration not stated)	·	i	·	i
CCCN1CNc2c(c(=O)[nH]c(=S)n2CCc2cc(Cl)ccc2Cl)C1	-7%	·	-18%	·
CCOC(=O)c1cccc(NC(=O)c2nn(-c3ccc(OC)cc3)c(=O)c3c2c2ccccc2n3C)c1	·	i	·	i
Cc1cccc(Cn2cccc2CNS(=O)(=O)c2ccccc2F)c1	·	i	·	i
CC1CCC(NC(=O)c2ccc3c(c2)N(Cc2cccc(F)c2)C(=O)c2ccccc2S3)CC1 (configuration not stated)	·	i	·	i
